Screens from PubChem.
A selection: hits, their analogues and other compounds. The true share with any hit is near 2.1%.
Rin1 Abl inh – inhibitors of human Rin1-Abl protein interaction; P00519+Q13671; TR-FRET Rin1/Abl binding, biochemical; inhibition, % at 7.35 µM; 0.4% of 360,000 active; in the data active = inhibition above about 5%, passing the limit was not always enough
CTSL1 counter – blocks F. hepatica cathepsin L1 in PFM18AAP counter-screen. recombinant F. hepatica cathepsin L1, Z-Leu-Arg-MCA fluorescence. inhibition, % at 5.96 µM. 0.49% of 300,000 active. AID 1906;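 active = inhibition above the mean of all tested compounds plus 3 SD, set per screening campaign, cut at about 17% in these data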;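 note: 0% = plate median of test compound wells and 100% = 1 µM Z-Phe-Ala-diazomethylketone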
Calb FLC – C. albicans growth modulation with fluconazole; C. albicans CaCi-2 (fluconazole-resistant clinical isolate) + fluconazole, Alamar Blue growth, 48 h; AID 1979; 0.57% of 300,000 active; growth inhibition, % (concentration not given with the values);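 active = growth inhibition above about 58% in most replicates, limit read from the data, passing the limit was not always enough; inconclusive = exactly half the replicates above a set limit; inactive = most replicates below a set limit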;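 note: all wells also contain fluconazole at 8 µg/ml as a sub-toxic cotreatment; 0% = median of DMSO wells and 100% = median of geldanamycin control wells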
PfM18AAP inh – blocks P. falciparum M18 aspartyl aminopeptidase; AID 1822; inhibition, % at 7.35 µM; 1.2% of 290,000 active; recombinant PfM18AAP, H-Glu-NHMec fluorogenic cleavage;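 active = inhibition above the campaign mean inhibition over all tested compounds plus 3 SD, cut at about 28% in these data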;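 note: 0% = plate median of test compound wells and 100% = 2 mM ZnCl2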
Rin1-Abl confirm – confirmation of inhibitors of human Rin1-Abl interaction | shares compounds with Rin1 Abl inh | TR-FRET Rin1-Abl binding, purified proteins | inhibition, % at 7.35 µM | 49% of 1,300 active | AID 602124
GFP quench – quenches GFP fluorescence, counter-screen for Rin1-Abl inhibitors. shares compounds with Rin1 Abl inh. inhibitors/quenchers counterscreen. inhibition, % at 6.75 µM. 8.5% of 1,300 active. AID 602125;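 note: ABL1-eGFP fusion protein alone without its partner RIN1-SBP; 0% = protein with vehicle and 100% = wells lacking protein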
GFP quench dose – GFP fluorescence interference dose response; GFP fluorescence interference/quenching counterscreen; shares compounds with Rin1 Abl inh; AID 602182; IC50, µM; 230 tested, under 10 active; call rule not given here;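 note: ABL1-eGFP fusion protein alone without its RIN1 binding partner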
Numbers without * were called inactive; ? = inconclusive; nt = no result shown; ! = not confirmed by another sample. Cut-off read from the data, not from the text of the source, unless noted: active = inhibition above about 6.5%; inactive = the rest.

SMILES | Rin1 Abl inh | CTSL1 counter | Calb FLC | PfM18AAP inh | Rin1-Abl confirm | GFP quench | others
CCOc1ccccc1/C=N/NC(=O)C[n+]1ccccc1 | 2 | nt | nt | nt | nt | nt
O=C(c1cccs1)N1CCc2c([nH]c3ccccc23)C1c1ccccn1 (centres undefined) | 5 | -10 | -1 | 4 | nt | nt
CN(C)S(=O)(=O)c1ccc(NC(=O)COc2ncnc3c2cnn3-c2ccccc2)cc1 | 6.8* | -2 | -11 | 4 | 5 | 3
Nc1nc(O)c(N=Nc2ccc(S(N)(=O)=O)cc2)c(=O)[nH]1 | nt | nt | -1 | 6 | nt | nt
COc1ccc(OC)c(CCNC(=O)Cc2ccc(NC3=NC4CS(=O)(=O)CC4S3)cc2)c1 (centres undefined) | 11* | 5 | -4 | -7 | 13* | -1
CC(C)OC(=O)CSc1nnc(Cc2ccccc2)n1C | 8.9* | -1 | -10 | 0 | -2 | 0
O=C(Nc1ccc(Cl)cc1)NC1CCCCC1Cc1ccco1 (centres undefined) | 0 | 15 | 1 | 3 | nt | nt
CCCC(=O)NC(c1ccccc1OC)c1ccc2cccnc2c1O (centres undefined) | 7.0* | -3 | 101* | 11 | 5 | 3
CCOc1ccc(S(=O)(=O)NCCC(=O)N(C)Cc2ccc(C)o2)cc1 | 2 | -2 | -15 | nt | nt | nt
CCCn1nc(C(=O)N(C)CC(=O)Nc2ccc(OCC)c(OCC)c2)c2ccccc2c1=O | 21* | nt | nt | nt | 34* | 1 | GFP quench dose=>68
CCOc1ccc(-c2c[n+](=O)c3c(n2[O-])CCCC3)c(OCC)c1 | -2 | 2 | 2 | 0 | nt | nt
Cc1ccccc1N1CC(C(=O)Nc2ccc(S(=O)(=O)N3CCOCC3)cc2)CC1=O (centres undefined) | 1 | -3 | 6 | 2 | nt | nt
Nc1nc2c(ncn2C2CCCC2)c(=O)[nH]1 | 2 | nt | nt | nt | nt | nt
O=C(O)CCCCCn1c(SCc2cc(=O)n3ccccc3n2)nc2ccsc2c1=O | -6 | -1 | -7 | -6 | nt | nt
CCOc1ccc(NC(=O)/C(=C\c2ccc(OC(C)=O)c(OC)c2)NC(C)=O)cc1 | -5 | 9 | -3 | -1 | nt | nt
CCN(CC)c1ccc(C(NC(=O)C(C)C)c2ccc3cccnc3c2O)cc1 (centres undefined) | 2 | nt | nt | nt | nt | nt
O=C(COC(=O)c1ccc([N+](=O)[O-])cc1Cl)Nc1cccnc1Cl | 8.7* | 1 | 4 | nt | 3 | 0
O=C(OCCc1cc2ccccc2c(=O)o1)N1CCOCC1 | 12* | nt | nt | nt | 2 | -4
CCOC(=O)c1c(C)n(C(=O)c2ccco2)c(=O)n1C(=O)c1ccco1 | 36* | 1 | 25 | 6 | 35* | -1 | GFP quench dose=>67
CCN(C(=O)Cc1ccc(NC2=NC3CS(=O)(=O)CC3S2)cc1)c1ccccc1 (centres undefined) | 15* | -4 | -2 | 9 | 11* | -1
COc1cc(CNCCc2ccccc2F)ccc1OCc1ccc(Cl)nc1 | 7.5* | -3 | -11 | -1 | 7.2* | -2
Cc1ccc2cc(NC(=O)CC(CC(=O)O)c3ccccc3)ccc2n1 (centres undefined) | 8.6* | -8 | -15 | 2 | 1 | -1
COc1cc(CNCc2ccccc2)c(Br)cc1OC1CCCC1 | 8.8* | 0 | -9 | 3 | 5 | -1
O=C(CCC1CCCN(C(=O)c2ccccc2Cl)C1)N1CCN(c2ccccn2)CC1 (centres undefined) | 2 | -2 | -4 | 7 | nt | nt
COCCNCC(=O)Nc1ccc(C)c(S(=O)(=O)N2CCCCC2)c1 | 0 | 0 | -4 | -8 | nt | nt
SMILES | Rin1 Abl inh | CTSL1 counter | Calb FLC | PfM18AAP inh | Rin1-Abl confirm | GFP quench | others
NC(=O)N/N=C/c1cn(-c2ccccc2)nc1-c1cccs1 | -7 | 1 | 31 | -5 | nt | nt
Cc1ccccc1N1CC(C(=O)Nc2ccc(S(=O)(=O)N3CCCCC3)cc2)CC1=O (centres undefined) | 7.7* | 0 | -13 | -4 | 7.5* | -2
Cc1ccc(NC(=O)Cn2ccnc2)cc1C | -1 | 0 | -14 | -1 | nt | nt
COc1cccc(NC(=O)CN(C)C(=O)C2CCN(C(=O)c3ccccc3C)CC2)c1 | 1 | 0 | 0 | nt | nt | nt
Cc1ccc(S(=O)(=O)Nc2ccccc2F)cc1C(=O)NNC(=O)c1ccccc1O | -3 | -1 | 69 | nt | nt | nt
C[C@H](CO)N1C[C@H](C)[C@@H](CN(C)Cc2ccc(Oc3ccccc3)cc2)Oc2c(NC(=O)c3ccncc3)cccc2C1=O | 30* | nt | nt | nt | 28* | 1
O=C(Nc1ccn(C2CCC(CO)O2)c(=O)n1)c1ccccc1 (centres undefined) | 65* | nt | nt | nt | 56* | 0
CC(=O)c1ccc(NC(=O)CSc2ccc(-c3sc(C)nc3C)nn2)cc1 | -8 | -3 | 16 | -11 | nt | nt
O=C1NCC(O)=C1C=NC12CC3CC(CC(C3)C1)C2 | 31* | 1 | 20 | 5 | 23* | 0 | GFP quench dose=>68
Cc1ccc(C(=O)Nc2ccc(CN3CCS(=O)(=O)CC3)cc2)cc1C | -1 | -5 | -6 | -3 | nt | nt
O=C(N/N=C/c1ccccc1)c1ccc(CN2C(=O)c3cccc4cccc2c34)cc1 | -4 | 2 | 14 | 2 | nt | nt
CN1CCc2cccc3c2[C@H]1Cc1ccc(O)c(O)c1-3 | 16*! | -6 | nt | 35* | 11* | 11*
CCCCCCCC[n+]1c(C)n(-c2ccccc2)c2ccc(NC(C)=O)cc21 | 5.0* | 4 | ? | -10 | 6.7* | 0
C[C@H](CO)N1C[C@H](C)[C@@H](CN(C)Cc2ccc(-c3ccccc3)cc2)Oc2c(NC(=O)c3ccncc3)cccc2C1=O | 22* | nt | nt | nt | 27* | -3
O=C(c1ccccc1)c1ccc(OCC(O)CN2CCN(S(=O)(=O)N3CCCCC3)CC2)cc1 (centres undefined) | 6.7* | 4 | 29 | -7 | 0 | 0
Clc1ccc(C2[C@H]3CN(Cc4cccnc4)[C@H](c4ccccc4)C34CC2(c2cccnc2)C4)cn1 (some centres undefined) | 59* | 3 | -7 | nt | 72* | 0
CCC(=O)NC(c1ccc(OC)c(OC)c1)c1cc(Cl)c2cccnc2c1O (centres undefined) | 2 | nt | 3 | 3 | nt | nt
CCOCCCn1c(SC(C)C(=O)NCC2CCCO2)nc2sc(C)c(C)c2c1=O (centres undefined) | 1 | nt | nt | nt | nt | nt
C#CCOCCOCCOCCNc1nc(N2CCOCC2)nc(N2CCN(C(=O)CCCCCCCCCCNC(=O)[C@H](CO)n3cc(CCCCCN)nn3)CC2)n1 | 9.9* | 6 | nt | nt | 9.8* | -1
Cc1ccc(NC(=S)c2ccc(N(C)C)cc2)cc1 | 0 | 1 | -3 | 5 | nt | nt
